Among all 330,000 compounds or so, about 3,800 (1.2%) were called active. For the sample, actives were picked, then their nearest neighbours and some compounds at random. A number with no mark means an inactive call. No stated cut-off is given here; in the data, active means inhibition above about 15%; inconclusive means no clear call, values can overlap the other calls; inactive means below that.

The target in the test is NAD-dependent protein deacylase sirtuin-5, mitochondrial (Homo sapiens) (UniProt Q9NXA8). Put plainly: SIRT5 desuccinylase inhibitors, primary screen, biochemical, fluorescence imaging, single point, set 5 (AID 652115). The following applies: Purified SirT5, succinyl-peptide AMC, trypsin-coupled fluorescence; at 15 µM; stronger effect = higher value.
Chain of NAD-dependent protein deacylase sirtuin-5, mitochondrial (Homo sapiens) (Q9NXA8 whole entry, looked up): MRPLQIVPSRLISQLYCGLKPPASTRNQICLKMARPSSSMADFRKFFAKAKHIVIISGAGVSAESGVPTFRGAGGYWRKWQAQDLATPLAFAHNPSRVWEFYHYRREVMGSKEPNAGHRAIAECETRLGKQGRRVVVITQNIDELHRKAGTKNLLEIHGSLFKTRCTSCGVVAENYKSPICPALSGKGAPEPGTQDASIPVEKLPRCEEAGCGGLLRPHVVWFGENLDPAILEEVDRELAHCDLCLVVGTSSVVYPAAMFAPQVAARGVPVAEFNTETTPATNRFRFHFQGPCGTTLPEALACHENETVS
One may read the inhibition as the change of the read-out against control, counted positive when it falls. As to `C[C@@H]1CCCCO[C@@H](CN(C)S(C)(=O)=O)[C@H](C)CN([C@@H](C)CO)C(=O)c2cc(NS(=O)(=O)c3cccs3)ccc2O1`, the inhibition is -3.17%.

Take `CN1c2ccc(Br)cc2[C@@H]2[C@@H](CCN2C(=O)Cc2ccccc2)[C@@H]1CO`: the inhibition is 0.309%.

Take `CCOc1ccc(/C=C2\SC(=S)N(NC(=O)c3ccncc3)C2=O)cc1OC`: the inhibition was -1.31%.

Turning to `COc1cccc(-c2ccc([C@H]3[C@H]4CN(C(=O)NC(C)C)CC(=O)N4[C@H]3CO)cc2)c1`, the inhibition is 1.38%.

Regarding `CC(C)CC#Cc1ccc2c(c1)O[C@@H](CN(C)C(=O)c1ccccc1F)[C@H](C)CN([C@H](C)CO)S2(=O)=O`, the inhibition is 6.8%.

For the molecule `C[C@@H]1CN([C@H](C)CO)C(=O)c2cccc(NS(C)(=O)=O)c2O[C@@H]1CN(C)S(=O)(=O)c1cccs1`, the inhibition is 1.65%.

In the case of `C[C@@H]1CN([C@@H](C)CO)C(=O)c2cc(-c3ccc(C#N)cc3)cnc2O[C@@H]1CN(C)Cc1cccnc1`, the inhibition is -2.7%.

As to `CC(C)CC#Cc1ccc2c(c1)O[C@H](CN(C)S(=O)(=O)c1cccc(F)c1)[C@@H](C)CN([C@@H](C)CO)S2(=O)=O`, the inhibition was 19.1% (active).

Regarding `O=S(=O)(c1ccc(F)cc1)N1CC[C@@H]2[C@@H](CO)Nc3ccc(-c4ccccc4F)cc3[C@@H]21`, the inhibition is 7.3%.

Turning to `O=C(C[C@H]1CC[C@H]2[C@@H](COC[C@H](O)CN2Cc2nccs2)O1)NCc1ccc(Oc2ccccc2)cc1`, the inhibition is -0.449%.

For the molecule `C[C@@H]1CN([C@H](C)CO)S(=O)(=O)c2ccc(C#CCC3CCCC3)cc2O[C@H]1CN(C)C(=O)CC1CC1`, the inhibition was 9.26%.

For `CC(C)OCCCNC(=S)N1CCC(C(=O)c2ccc3c(c2)OCCO3)CC1`, the inhibition was 26.6% (active).

As for `Cc1noc(C)c1NC(=O)N[C@@H]1CC[C@H](CC(=O)Nc2ccccc2)O[C@H]1CO`, the inhibition is 5.15%.

`CCCN1C[C@@H](C)[C@@H](OC)CN(C)C(=O)c2cc(NC(=O)NC3CCCCC3)ccc2OC[C@H]1C`: the inhibition was 0.947%.

For `C[C@@H]1CN([C@H](C)CO)C(=O)c2cc(NC(=O)NC3CCCCC3)ccc2O[C@@H](C)CCCCO[C@H]1CN(C)C(=O)Nc1ccccc1`, the inhibition is 3.67%.

For the molecule `CC(C)NC(=O)Nc1cccc2c1O[C@H](CN(C)S(=O)(=O)c1cccs1)[C@@H](C)CN([C@H](C)CO)C2=O`, the inhibition is 23.7% (active).

Consider `CCOc1ccccc1Nc1ccc(C(=O)O)cc1[N+](=O)[O-]`, for which the inhibition was -0.287%.

Take `COC(=O)COc1cccc2c(=O)n(CC(=O)NCc3ccccc3)ccc12`: the inhibition is -3.93%.

For the molecule `Cc1ccc(SCC(=O)Nc2nncs2)cc1`, the inhibition was -2.47%.

Take `C[C@H](CO)N1C[C@H](C)[C@@H](CN(C)Cc2cccnc2)Oc2cc(C3=CCCC3)ccc2S1(=O)=O`: the inhibition was 0.149%.

Consider `CN1CCN(C(=O)C[C@H]2CC[C@H]3[C@@H](COC[C@H](O)CN3C(=O)c3ccc(F)cc3)O2)CC1`, for which the inhibition is 1.19%.

`CC(C)(C)OC(=O)Nc1ccc([C@@H](NC(=O)OC(C)(C)C)C(=O)OC(C)(C)C)cc1`: the inhibition was 4.38%.

On to `O=c1ccnc(Nc2ccc(Cl)cc2)[nH]1`, for which the inhibition is -3.58%.

As for `COc1ccc2c3c([nH]c2c1)[C@H](CO)N(C(=O)c1ccncc1)CC31CCN(C(=O)c2ccncc2)CC1`, the inhibition is 12.6%.

As for `CC(Oc1ccccc1F)C(=O)NN` (configuration not stated), the inhibition is 5.06%.

Consider `COc1ccc(CN(C)C[C@H]2OCCCC[C@@H](C)Oc3ccc(NS(=O)(=O)c4ccccc4)cc3C(=O)N([C@@H](C)CO)C[C@@H]2C)cc1`, for which the inhibition is -2.94%.

On to `CCCc1nnc(NC(=O)CCC(=O)N2CCN(S(=O)(=O)c3ccc(OC)cc3)CC2)s1`, for which the inhibition was 1.56%.

As for `COc1ccccc1-c1ccc([C@H]2[C@H](CO)N(C(=O)C3CC3)C23CN(C(C)=O)C3)cc1`, the inhibition is 2.52%.

Take `C[C@H](CO)N1C[C@H](C)[C@@H](CN(C)C(=O)c2ccncc2)Oc2cc(/C=C/c3ccccc3)ccc2S1(=O)=O`: the inhibition was 0.659%.

As for `Cc1ccc(S(=O)(=O)N(C)C[C@H]2Oc3ccc(NC(=O)Cc4cn(C)c5ccccc45)cc3CC(=O)N([C@@H](C)CO)C[C@H]2C)cc1`, the inhibition was 16.9% (active).

Regarding `O=C(Nc1ccc(C(F)(F)F)cc1)N[C@@H]1CC[C@H](CC(=O)N2CCCCC2)O[C@H]1CO`, the inhibition is -2.54%.

For the molecule `C[C@@H]1CN([C@H](C)CO)S(=O)(=O)c2ccc(C3=CCCC3)cc2O[C@H]1CN(C)C(=O)Nc1ccc2c(c1)OCO2`, the inhibition was 7.25%.

As for `O=C(c1cccs1)N(Cc1cc2ccccc2[nH]c1=O)CC1CCCO1` (configuration not stated), the inhibition was 0.632%.

Consider `O=C(NC1CCCCC1)N1CC2(C1)[C@@H](c1ccccc1)[C@@H](CO)N2CC1CCOCC1`, for which the inhibition was -5.9%.

Consider `C[C@H]1CN([C@@H](C)CO)C(=O)Cc2cc(NS(=O)(=O)c3ccccc3)ccc2O[C@@H]1CN(C)Cc1ccc(C(=O)Nc2ccccc2N)cc1`, for which the inhibition is -3.96%.

For the molecule `CCCC(=O)N1CC2(C1)CN(C(=O)Nc1cccc(F)c1)[C@@H](CO)c1c2c2ccc(OC)cc2n1C`, the inhibition was 7.29%.

`O=C1NC(c2ccncc2)Nc2sc3c(c21)CCCC3` (configuration not stated): the inhibition is 15.5% (active).

Turning to `CN(C)C(=O)c1cccc(-c2ccc3n(c2=O)C[C@H]2N[C@@H]3[C@@H](C(=O)NC3CCC3)[C@@H]2CO)c1`, the inhibition was -48.3%.

As for `C[C@H](CO)N1C[C@H](C)[C@@H](CN(C)S(C)(=O)=O)OCCCC[C@H](C)Oc2ccc(NC(=O)Nc3cccc4ccccc34)cc2C1=O`, the inhibition was -3.3%.

Take `O=C(C[C@H]1C[C@H]2c3cc(NC(=O)NC4CCCC4)ccc3O[C@H]2[C@H](CO)O1)NCCc1ccccc1`: the inhibition was -4.04%.

With `CC(C)c1nnc(NC(=O)CCC(=O)N2CCN(c3cccc(Cl)c3)CC2)s1`, the inhibition is 0.459%.

As for `COCC(=O)N1[C@H](CO)[C@@H](c2ccccc2)C12CN(Cc1cc(F)ccc1F)C2`, the inhibition is 19% (active).

On to `COc1cccc(/C=C2\SC(=S)N(CCCC(=O)N3CCOCC3)C2=O)c1`, for which the inhibition was -0.302%.

In the case of `C[C@@H]1CN([C@H](C)CO)C(=O)c2c(c3ccccc3n2C)-c2ccccc2CO[C@H]1CN(C)Cc1ccc(F)cc1`, the inhibition was 8.7%.

Turning to `CCC(=O)N1CCCCN2[C@H](CO)[C@@H](c3ccc(-c4cccnc4)cc3)[C@H]2C1`, the inhibition was 0.057%.

`COc1ccc(S(=O)(=O)Nc2ccc3c(c2)C(=O)N([C@@H](C)CO)C[C@H](C)[C@@H](CN(C)S(=O)(=O)c2ccc(F)cc2)OCCCC[C@H](C)O3)cc1`: the inhibition is 3.5%.

Turning to `O=C1/C(=C/c2ccc3c(c2)OCO3)CCC/C1=C\c1ccc2c(c1)OCO2`, the inhibition was 15.2% (active).

Take `NC1=C([N+](=O)[O-])C(c2ccccc2)C2=C(CCCC2=O)O1` (configuration not stated): the inhibition was 15.7% (active).

Regarding `Cc1ccc(S(=O)(=O)N(C)C[C@H]2OCCCC[C@@H](C)Oc3ccc(NC(=O)Nc4ccc(F)cc4)cc3C(=O)N([C@@H](C)CO)C[C@H]2C)cc1`, the inhibition is -2.04%.

`C[C@H](CO)N1C[C@H](C)[C@H](CN(C)Cc2ccc(Oc3ccccc3)cc2)Oc2c(NC(=O)CCCCCC(=O)Nc3ccccc3N)cccc2C1=O`: the inhibition was 10.2%.

As for `CCOC(=O)C(C)Oc1cccc2c(=O)n(CC(=O)NCCc3ccc(OC)c(OC)c3)ccc12` (configuration not stated), the inhibition is -3.89%.

For the molecule `CCCNC(=O)N1[C@@H](C#N)[C@H](c2ccc(-c3ccc(C(=O)N(C)C)cc3)cc2)[C@@H]1CO`, the inhibition was 4.75%.

As for `O=C(CN1CCOCC1)N1CCCCN2[C@H](C1)[C@H](c1ccc(-c3ccccc3F)cc1)[C@@H]2CO`, the inhibition is 22.6% (active).

Consider `C[C@@H]1CN([C@H](C)CO)S(=O)(=O)c2ccc(/C=C/c3ccccc3)cc2O[C@@H]1CN(C)C(=O)Nc1ccc(F)cc1`, for which the inhibition is 0.2%.

As to `CO[C@H]1CN(C)C(=O)c2cc(NC(=O)C3CC3)ccc2OC[C@H](C)N(C(=O)CN(C)C)C[C@H]1C`, the inhibition is 0.163%.

Take `COc1ccc(S(=O)(=O)Nc2cccc3c2O[C@@H](CN(C)Cc2ccc(-c4ccccc4)cc2)[C@H](C)CN([C@H](C)CO)C3=O)cc1`: the inhibition is 19.6% (active).

In the case of `CCC(=O)Nc1ccc2c(c1)C(=O)N(C)[C@H]1CC[C@H](CC(=O)NCCOC)O[C@@H]1CO2`, the inhibition is 2.38%.

As for `CC(=O)N1[C@@H](CO)[C@@H](c2ccc(C3=CCCC3)cc2)C12CN(C(=O)C1CC1)C2`, the inhibition is 3.6%.

With `Cc1sc2c(c1C)c(=O)n(-c1ccccc1)c(=O)n2CC(=O)NCC1CCCO1` (configuration not stated), the inhibition was -4.65%.

Consider `Cc1nnc(NC(=O)c2ccc3nccnc3c2)s1`, for which the inhibition was 16.3% (active).

On to `Cc1ccc(S(=O)(=O)N2C[C@H](O)COC[C@H]3O[C@H](CC(=O)N[C@H]4CCN(Cc5ccccc5)C4)CC[C@@H]32)cc1`, for which the inhibition is -1.53%.

Take `OC[C@H]1[C@H](c2ccc(-c3cccnc3)cc2)[C@H]2CN(Cc3ccccn3)CCCCN21`: the inhibition is 15.6% (active).

As to `C[C@@H]1CN([C@@H](C)CO)C(=O)Cc2cc(NC(=O)Cc3ccccc3)ccc2O[C@@H]1CN(C)Cc1ccc(Oc2ccccc2)cc1`, the inhibition is 15.7% (active).

On to `C#CCOc1ccc(/C=C2/C(=O)ON=C2C)cc1OCC`, for which the inhibition was -2.23%.

Turning to `C[C@@H]1CN([C@@H](C)CO)S(=O)(=O)c2ccc(C#CCN(C)C)cc2O[C@@H]1CN(C)C(=O)CC1CC1`, the inhibition was 1.11%.

Consider `Cc1cc(C(=O)Nc2nnc(C3CC3)s2)c(C)s1`, for which the inhibition is -4.14%.

For `CC=Cc1ccc2n(c1=O)C[C@@H]1[C@@H](CO)[C@H](C(=O)NC3CCCC3)[C@H]2N1C(=O)c1cnccn1` (mixture of isomers), the inhibition is -1.91%.

As for `COCC(=O)Nc1ccc2c(c1)OC[C@@H](C)N(C(=O)c1cnccn1)C[C@H](C)[C@H](OC)CN(C)C2=O`, the inhibition is -3.74%.

Regarding `C[C@H]1CN([C@@H](C)CO)C(=O)c2cccc(NC(=O)Nc3ccccc3)c2O[C@H]1CN(C)S(=O)(=O)c1ccc(F)cc1`, the inhibition is -1.45%.

Regarding `Cc1ccc(S(=O)(=O)N(C)C[C@@H]2OCCCC[C@@H](C)Oc3ccc(NS(=O)(=O)c4ccc(F)cc4)cc3C(=O)N([C@H](C)CO)C[C@H]2C)cc1`, the inhibition is 19.9% (active).

With `CO[C@H]1CN(C)C(=O)c2ccc(NC(=O)CC(F)(F)F)cc2OC[C@@H](C)N(C(=O)c2ccccc2F)C[C@@H]1C`, the inhibition is 4.25%.

Turning to `Cc1cccc(-c2ccc([C@H]3[C@H](CO)N4CCCCN(S(=O)(=O)c5cn(C)cn5)C[C@@H]34)cc2)c1`, the inhibition was -2.31%.

Turning to `O=C(OCC(=O)N1CCOCC1)c1ccc2ccccc2c1`, the inhibition was -8.77%.

Regarding `C=CCC[C@@H](Cc1ccc(F)cc1)C(=O)OC[C@@H](C)NC(=O)[C@H](CC=C)CC(=O)N(CCO)Cc1ccccc1`, the inhibition was -0.88%.

Regarding `COc1cccc(C(=O)Nc2nc3ccc(S(C)(=O)=O)cc3s2)c1`, the inhibition is -3%.

Consider `CO[C@@H]1CN(C)C(=O)c2ccc(NC(=O)Nc3cc(F)ccc3F)cc2OC[C@@H](C)N(C)C[C@@H]1C`, for which the inhibition was 4.44%.

`Cc1ccccc1S(=O)(=O)N[C@H]1CC[C@@H](CCn2cc(Cc3ccccc3)nn2)O[C@H]1CO`: the inhibition is 31.4% (active).

The values are drawn from PubChem BioAssay AID652115 (Broad Institute, 2013).
